# TSHR antag = antagonists of human thyroid stimulating hormone receptor; P16473; TSHR-expressing cells, TSH-stimulated cAMP HTRF, 2 h; active compounds read low; activity change, negative = inhibition, % at 11.5 µM; 330,000 compounds, 0.2% hits;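 active = activity change below a set negative limit, meaning inhibition stronger than a set level, cut at about -70% in these data; inconclusive = activity change between two set negative limits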; note: % is set by controls: 0 for no effect and ±100 for the full control effect
#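 Read-out is FRET at 665 nm (cryptate excitation 337 nm) from a cryptate-tagged anti-cAMP antibody, competed by cell cAMP against cAMP-d2. Compounds are tested on freshly harvested TSHR cells challenged with 4nM TSH (EC80) for 2 hours at 37 deg C.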
# TCR activator = activators of T cell receptors. 330,000 tested, under 10 active. AID 504894. primary human leukocytes, anti-CD3, IL-2 HTRF, 48 h. Potency, µM (doses to about 9.22 µM), inactives show at the top dose activation of IL-2 secretion, hits mostly activators; note: % of control where 0% means no effect
#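 Primary human leukocytes receive a-CD3 beads and test compound and are incubated 48 hr. Secreted IL-2 is then assayed by HTRF, measuring 665nm acceptor emission after 320nm excitation of the europium donor.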
# N370S GC = inhibits or activates N370S mutant glucocerebrosidase; AID 2101; Potency, µM (doses to about 59.4 µM), for inactives: at the top dose activity change, negative = inhibition, usual class: inhibitors; P04062; 330,000 compounds, 0.092% hits; N370S GC spleen homogenate, 4MU-glucoside fluorescence;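 note: potency is the fitted concentration of half-maximal effect; 0% = full enzyme activity and -100% = no enzyme basal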
# BRCA1 expr act = increases BRCA1 expression; MCF7-BRCA1-FFLuc reporter, luminescence, 48 h; response scale: scaled: vehicle 0%, 10 µM genistein 100%; Potency, µM (doses to about 46.1 µM), without a hit: at the highest dose activation, most hits filed as activators; 380,000 compounds, 1.1% hits; note: potency is the fitted concentration of half-maximal effect; nearly all actives have a fitted effect of over 80% in size
#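 Activators of BRCA1 expression were detected as increased firefly luciferase luminescence in engineered MCF7 cells after 48 h compound incubation. Signals were scaled to genistein 10 microM as full activation.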
# GLS inh = glutaminase GLS (human) inhibition. O94925. GLS enzymatic activity, qHTS titration. Potency, µM (doses to about 45.5 µM), for the others: at the top dose activity change, negative = inhibition, hits mostly inhibitors. 410,000 compounds, 0.21% hits; note: potency is the fitted concentration of half-maximal effect; % is set by controls: 0 for no effect and ±100 for the full control effect
# Target sequence (O94925 whole entry, looked up): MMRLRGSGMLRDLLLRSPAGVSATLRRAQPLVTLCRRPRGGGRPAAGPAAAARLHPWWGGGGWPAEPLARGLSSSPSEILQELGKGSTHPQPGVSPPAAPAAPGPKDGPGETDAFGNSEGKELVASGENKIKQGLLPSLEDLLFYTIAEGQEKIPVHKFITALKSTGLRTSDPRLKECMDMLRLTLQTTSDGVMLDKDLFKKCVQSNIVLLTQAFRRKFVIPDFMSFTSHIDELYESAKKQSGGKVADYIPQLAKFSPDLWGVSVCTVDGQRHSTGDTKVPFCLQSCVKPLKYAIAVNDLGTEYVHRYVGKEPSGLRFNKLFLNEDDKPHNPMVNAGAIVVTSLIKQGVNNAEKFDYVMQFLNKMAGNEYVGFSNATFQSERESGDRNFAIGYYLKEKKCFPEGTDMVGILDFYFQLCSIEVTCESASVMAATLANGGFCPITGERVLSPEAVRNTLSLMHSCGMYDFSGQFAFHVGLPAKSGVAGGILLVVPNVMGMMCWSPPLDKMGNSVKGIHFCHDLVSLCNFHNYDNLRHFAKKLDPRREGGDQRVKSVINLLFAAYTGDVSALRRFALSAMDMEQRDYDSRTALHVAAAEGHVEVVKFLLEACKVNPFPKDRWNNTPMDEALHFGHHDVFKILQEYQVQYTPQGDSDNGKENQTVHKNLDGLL
#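 Read-out is an Amplex red fluorescence increase coupled through glutamate oxidase and HRP, measured before and after 30 min room-temperature incubation. hKGA is in 45 mM KH2PO4 (pH 8.2) with 0.02% Tween-20; glutamine added as 1mM solution.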
# p53 reactivation = mutant p53 re-activation in reporter cells. AID 504706. H1299 p53-A138V BP100-luciferase reporter, luminescence, 24 h. 320,000 compounds, 0.063% hits. Potency, µM (top dose mostly 92.2 µM), inactives show at the top dose activity change, positive = activation, most hits filed as activators; note: potency is the fitted concentration of half-maximal effect; % of control where 0% means no effect; nearly all actives have a fitted effect of over 45% in size
#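 p53-null H1299 cells stably carrying temperature-sensitive p53-A138V and a BP100-luciferase reporter were pinned with compounds (4-point, 1:5 series) and held 24 hrs at 37 deg C. Luminescence was read 10 min after detection reagent.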
# Numbers without * were called inactive; ? = inconclusive; · = no result shown; [ ] = dose if it differs, or a comment. An excerpt weighted towards active compounds, which were near 1.4% of everything screened. Unless noted, calls come from the whole dose curve; as a rule, active = well fitted curve in the direction sought with a large enough effect; inconclusive = small, poorly fitted or top-dose-only effect, or another doubt; inactive = no such curve, though single readings can be large; an effect the other way counts as inactive or inconclusive.
SMILES,TSHR antag,TCR activator,N370S GC,BRCA1 expr act,GLS inh,p53 reactivation
CCCCC(CC)CNC(=O)c1ccc2c(=O)n(CCOC)c(=O)[nH]c2c1 (stereo not drawn),·,·,·,-6%,1%,·
COc1ccc(-c2nnc(N)s2)cc1,0,0%,-2%,25%,1%,13%
COc1cccc2c1C(=O)/C(=C\c1ccc(N(C)C)cc1)C2,·,·,·,-18%,·,·
Cc1cc2nc(-c3ccc(SCC(=O)Nc4ccc(S(=O)(=O)NC5CC5)cc4)nc3)[nH]c2cc1C,-14,-8%[46.1 µM],-1%,?,-13%,2.8µM*
Cc1ccccc1OCC(=O)NCC(C)NC(=O)COc1ccccc1C (stereo not drawn),·,·,·,-5%,·,·
CC(=O)N1c2ccc(S(=O)(=O)NCCC(=O)Nc3ccccc3C)cc2CC1C (stereo not drawn),-133*,0%,-8%,-23%,-11%,1%
O=C(CSc1nnc(-c2ccco2)n1Cc1ccccc1)c1ccccc1,4,4%,-12%,4µM*,5%,17%
COCCCNC(=O)C1CCN(C(=O)c2oc3cc4sc(N(C)C)nc4cc3c2C)CC1,3,-3%,-1%,11µM*,-2%,?
Cc1cc(C)nc(-n2nc(C)c(Sc3ccc(F)cc3)c2N)n1,-2,0%,-17%,7.1µM*,3%,?
CC(C)c1cc(C(=O)Nc2cccc(Cl)c2)no1,-7,7%,4%,7.1µM*,2%,24%
CC(C)(C)c1ccc(C(=O)N2CCC(C(=O)NCC3CCCO3)CC2)cc1 (stereo not drawn),4,-1%,4%,8.9µM*,-1%,24%
O=C(CCOc1ccccc1)Nc1ccc(Br)cc1,-1,·,2%,7.9µM*,7%,·
O=C(c1cc(-c2ccccc2)on1)N1CCCCCC1,-7,16%,-1%,1.8µM*,0%,-18%
CC(C)Oc1ccc(C(=O)NCc2cccs2)cc1,-4,7%,10%,13µM*,-13%,7%
O=C(CSc1ccccc1)NC1CCCCCC1,1,2%,1%,?,-1%,?
Cc1ccc(NC(=O)c2cn(-c3ccccc3)nc2-c2ccccc2)cc1,·,·,·,·,2%,·
COC(=O)c1ccc(COC(=O)CNC(=O)CNC(=O)c2ccc(OC)cc2)cc1,·,2%,·,-26%,6%,·
O=C(Nc1ccccc1F)c1ccn[nH]1,3,-1%,14%,13%,-5%,17%
CC(=O)c1ccc(NC(=O)C2CCN(S(=O)(=O)c3cccs3)CC2)cc1,-7,0%,-19%,8.9µM*,-6%,6%
CCOC(=O)/C(C#N)=C\c1ccc(CC)s1,25,2%,-6%,25%,-5%,15%
Cc1ccc(C)c(OCc2cc(C(=O)N3C[C@@H](C)O[C@@H](C)C3)no2)c1,-3,-5%,-1%,4.5µM*,7%,?
O=C(N/N=C/C(Cl)=C/c1ccccc1)c1cnccn1,-3,0%[46.1 µM],-2%,33%,-12%,?
COc1ccc(-c2csc(NC(=O)CSc3nc(C)cs3)n2)cc1,·,1%,·,13µM*,-7%,·
CCc1ccc(-c2nnn(CCC#N)n2)cc1,-1,7%,0%,13µM*,1%,-2%
O=C(/C=C\C=C/c1ccc2c(c1)OCO2)N1CCCCC1,·,·,-28%[21.6 µM],·,·,·
SMILES,TSHR antag,TCR activator,N370S GC,BRCA1 expr act,GLS inh,p53 reactivation
COc1ccc2c(c1)CC/C(=C\Nc1ccc3c(c1)OCO3)C2=O,-20,1%,-16%,3.2µM*,12%,18%
CC(NC(=O)c1ccco1)C(=O)Nc1nccs1 (stereo not drawn),23,-9%,·,-8%,2%,-1%
COc1ccc(C(=O)Nc2cccc(NC(=O)c3cccs3)c2)cc1OC,-130*,5%,-1%,36%,5%,-1%
CCN(CC)c1ccc2cc(-c3nnc(-c4ccccc4)o3)c(=O)oc2c1,-8,-2%[46.1 µM],4%,1.4µM*,-7%,?
O=C(O)c1ccc2c(ccc3nn(-c4ccc(/C=C/c5ccc(-n6nc7ccc8cc(C(=O)O)ccc8c7n6)cc5[S+](=O)([O-])[O-])c([S+](=O)([O-])[O-])c4)nc32)c1,·,·,·,-5%,·,·
O=C(c1cnn(-c2ccccc2)c1)c1cc(F)ccc1O,-6,-2%,-4%,10µM*,-3%,?
Cc1cccc(C(=O)OCC(=O)N2CCCCCC2)c1C,1,13%,·,5.6µM*,-10%,?
COc1ccc(-c2nnc(SCCOc3ccccc3C)o2)cc1OC,·,·,·,11%,0%,·
O=C(Nc1ccccc1)Nc1ccc2ncoc2c1,-9,-38%,10%,?,0%,2%
O=C(O)c1ccc(-c2ccc3cc(C45CC6CC(CC(C6)C4)C5)c(O)cc3c2)cc1,·,·,-8%,·,·,·
CC(=O)c1cccc(NC(=O)c2cc(-c3ccc(F)cc3)on2)c1,-7,0%,-10%,3%,2%,?
N#Cc1nc(-c2ccccc2)cc(-c2ccccc2)n1,·,·,·,-7%,·,·
O=C(N/N=C/c1cc([N+](=O)[O-])ccc1O)C12CC3CC(CC(C3)C1)C2,31,0%,-11%,-25%,-4%,-4%
COc1ccc(CNc2nc(-c3ccccc3)nn2C(=O)c2ccc([N+](=O)[O-])cc2)cc1,-3,8%[46.1 µM],22%,11µM*,4%,?
Cc1ccc(-n2nc(C(=O)N(C)c3ccccc3Cl)c3c4ccccc4n(C)c3c2=O)cc1,·,·,·,·,-6%,·
Cn1c(=O)n(Cc2ccccc2)c(=O)c2c1nc1n2CCCN1Cc1ccccc1,5,1%,10%,-11%,-8%,4%
CCCCOc1ccc(/C(N)=N/O)cc1,3,2%,-13%,11µM*,19%,?
CC(=O)Oc1ccc2occ(C(=O)c3ccccc3)c2c1,·,1%,·,7.1µM*,3%,·

# Bioassay records from PubChem BioAssay.
